In PubChem BioAssay one finds composite z-score and z-score data, which are given here for 21 molecules.

Structures are written as SMILES. Active and inactive are the calls of the source.

Experiment [1] has as its system XIP peptide (Xip251-270) binding. In words: XIP fragment 251-270 binding compounds – biochemical, small-molecule microarray, fluorescence 635/667 nm, 0.1 µg/mL protein, primary screen (AID 1182). The settings on record: fluorescent protein binding, 635 nm, higher = more signal, called active from +8 up or from −8 down.
Another experiment has as its system XIP peptide (Xip251-270). Kind of experiment: compounds binding XIP fragment 251-270 – biochemical, small-molecule microarray, fluorescence 635/667 nm, 0.5 µg/mL protein, primary screen (AID 1183). The settings on record: fluorescence 635 nm, higher = more signal.
The nature of experiment [2]: blood-stage malaria parasite viability loss – strain 3D7, DAPI fluorescence, 100 nL, primary screen (AID 1184).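 Note: parasites grown inside human red blood cells in medium with human serum.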 The settings on record: P. falciparum 3D7 growth, 3 d, higher = more signal.
Experiment [3] addresses Homeobox protein Hox-A13 (Mus musculus) (UniProt Q62424). In words: disruptors of Hoxa13 oligonucleotide interaction – biochemical, fluorescence polarization, labeled oligonucleotide, primary screen (AID 1185). The note with it: Hoxa13:DNA binding, 15 min, higher = more signal, called active from +8 up or from −8 down. (In general: In fluorescence polarisation assays a small probe gives low polarisation when free and higher when bound to something large.)

Chain of Homeobox protein Hox-A13 (Mus musculus) (Q62424 whole entry, looked up): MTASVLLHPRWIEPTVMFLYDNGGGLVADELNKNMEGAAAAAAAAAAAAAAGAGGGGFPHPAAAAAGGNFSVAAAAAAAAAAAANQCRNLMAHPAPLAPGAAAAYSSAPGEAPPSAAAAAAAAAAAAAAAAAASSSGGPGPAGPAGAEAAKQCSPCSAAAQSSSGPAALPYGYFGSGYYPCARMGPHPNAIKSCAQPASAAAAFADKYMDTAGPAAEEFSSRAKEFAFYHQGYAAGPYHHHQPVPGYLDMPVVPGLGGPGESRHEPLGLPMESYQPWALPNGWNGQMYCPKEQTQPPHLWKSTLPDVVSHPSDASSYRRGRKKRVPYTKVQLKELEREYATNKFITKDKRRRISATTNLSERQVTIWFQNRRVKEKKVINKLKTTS

On to `CC(C)(C)N1C(=O)[C@H]2[C@H]3[C@H](O)[C@H](O)CC(=O)[C@H]3CC[C@H]2C1=O`, for which the composite z-score was 0.596 (inactive) in experiment [1] and 0.556 in the experiment with XIP peptide (Xip251-270). In addition, the figures for the z-score in experiment [2] and in experiment [3] were -1.08 and 0.117 (inactive), respectively.
In the same order, the values of `CON=C[C@@H](NS(=O)(=O)c1ccc(C)cc1)[C@H](C)C=CCC(=O)OC` are 0.212 (inactive), 0.332, 1.25 and 1.12 (inactive).
In the same order, the values of `CO[C@@H]1COC(=O)[C@@H](C)COC(=O)[C@@H](C)NC(=O)CC=C[C@@H]1C` are 0.0875 (inactive), 0.304, -1.52 and -0.701 (inactive).
As for `COc1ccc(O[C@H]2C=C[C@@H](c3ccccc3)O[C@@H]2CON=C(C)C)cc1`, the composite z-score in experiment [1] was 0.862 (inactive); in the experiment on XIP peptide (Xip251-270), 0.267. Also, the z-score in experiment [2] was 0.894; in experiment [3] it was 2.39 (inactive).
Consider `O=C1[C@H]2[C@H]3[C@H](O)[C@H](O)CC(=NOCc4ccccc4)[C@@H]3CC[C@H]2C(=O)N1c1ccc(F)cc1F`, for which the composite z-score in experiment [1] was -0.228 (inactive); in the experiment on XIP peptide (Xip251-270), 0.0159. Besides, the z-score is -0.545 in experiment [2] and 0.941 (inactive) in experiment [3].
In the same order, the values of `CC(=O)OC[C@H]1O[C@@H](ON=C(C)CCN2CCCc3nc(C)c(C)cc32)[C@H](OC(C)=O)[C@@H](OC(C)=O)[C@@H]1OC(C)=O` are -0.444 (inactive), 0.667, -1.3 and -5.84 (inactive).
Regarding `Cc1ccc(S(=O)(=O)N[C@H]2COC(=O)CC=C[C@@H](C)COC(=O)CC=C[C@@H]2C)cc1`, the composite z-score is 0.172 (inactive) in experiment [1] and 0.921 in the experiment on XIP peptide (Xip251-270). Also, the z-score in experiment [2] was 0.641; in experiment [3], -1.06 (inactive).
In the same order, the values of `CC(C)(C)N1C(=O)[C@H]2[C@H]3[C@H](O)[C@H](O)CC(=O)[C@@H]3CC[C@H]2C1=O` are -0.138 (inactive), 0.419, -0.507 and -0.472 (inactive).
Regarding `CO[C@H](C1CCCCC1)[C@H](C)C=CCC(=O)OCCCc1ccccc1`, the composite z-score in experiment [1] is -0.74 (inactive); in the experiment with XIP peptide (Xip251-270), 0.628. The z-score in experiment [2] is -0.45; in experiment [3] it was 1.25 (inactive).
In the same order, the values of `CCOC(=O)CCN1C(=O)[C@H]2[C@H]3[C@H](O)[C@H](O)CC(=NOCc4ccccc4)[C@H]3CC[C@H]2C1=O` are -0.207 (inactive), -0.0274, 0.172 and 0.313 (inactive).
In the same order, the values of `CCc1cc2c(nc1CC)CCN(CCC(C)=NO[C@@H](C)c1cn([C@H](CO)Cc3ccccc3)nn1)C2` are 0.444 (inactive), 0.704, -1.72 and -6.65 (inactive).
In the same order, the values of `O=C1C[C@@H](O)[C@@H](O)[C@@H]2[C@@H]3C(=O)N(C[C@@H]4CCCO4)C(=O)[C@@H]3CC[C@H]12` are 0.195 (inactive), 0.156, 0.116 and 0.195 (inactive).
For `CC(=O)OC[C@H]1OC(ON=CC[C@@H]2C=C[C@H](OC(C)=O)[C@@H](COC(C)=O)O2)[C@H](OC(C)=O)[C@@H](OC(C)=O)[C@@H]1OC(C)=O` (some centres undefined), the composite z-score in experiment [1] was -0.476 (inactive); in the experiment with XIP peptide (Xip251-270), 0.0849. For the same molecule, the z-score in experiment [2] was 0.728; in experiment [3] it was -2.22 (inactive).
In the same order, the values of `O=C(NN=C1C[C@@H](O)[C@@H](O)[C@@H]2[C@@H]3C(=O)N(Cc4ccccc4)C(=O)[C@@H]3CC[C@@H]12)OCc1ccccc1` are -0.0255 (inactive), -0.36, 0.915 and 0.236 (inactive).
In the same order, the values of `COCOc1ccc(Br)cc1C(=O)[C@@H]1O[C@H]1c1cccc(OC)c1` are -0.0455 (inactive), 0.106, 0.194 and -1.99 (inactive).
Consider `COC(=O)[C@@H]1CC[C@H](C)[C@@H](c2ccc(C)cc2)N1C(=O)c1ccc(C=NO[C@@H]2O[C@H](COC(C)=O)[C@@H](OC(C)=O)[C@H](OC(C)=O)[C@H]2OC(C)=O)cc1`, for which the composite z-score was -0.279 (inactive) in experiment [1] and 0.649 with XIP peptide (Xip251-270). In addition, the z-score in experiment [2] was -1.4; in experiment [3], 0.102 (inactive).
In the same order, the values of `CCOC(=O)[C@H](CC(C)C)NC(=O)CCC1CC(OC(=O)NCCc2ccc(F)cc2)CC2(CCCC(COC(=O)NCC3CCCCC3)O2)O1` (some centres undefined) are -0.0257 (inactive), 0.437, -1.9 and -7.04 (inactive).
Turning to `CC(C)(C)N1C(=O)[C@H]2[C@H]3[C@H](O)C=CC(=O)[C@@H]3CC[C@H]2C1=O`, the composite z-score was 0.127 (inactive) in experiment [1] and 0.16 in the experiment on XIP peptide (Xip251-270). The z-score was -0.0484 in experiment [2] and 0.14 (inactive) in experiment [3].
In the same order, the values of `CCCNC(=O)OC[C@H]1O[C@H](CCON=C(C)C)C=C[C@@H]1Oc1ccc(OC)cc1` are 0.771 (inactive), 0.219, 1.07 and 0.928 (inactive).
In the same order, the values of `COc1ccc(O[C@@H]2[C@H](O)CO[C@@H]2C=Cc2ccccc2)cc1` are 0.196 (inactive), 0.592, -0.971 and -0.162 (inactive).
In the same order, the values of `COC(=O)[C@@H]1CC[C@H](C)[C@@H](c2ccc(C)cc2)N1C(=O)c1ccc(C=NOC[C@@H](C)[C@H](OCc2ccccc2)C(C)C)cc1` are 0.0611 (inactive), 0.489, -1.87 and -4.87 (inactive).
